The values that follow come from PubChem BioAssay (NCI).

This is part of a sample that, as a whole, favours compounds with a hit. Of some 83,000 tested, about 20% had one in any assay.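 Assay: single dose, 48 h. Readout: percent growth (0 = no net growth; negative = cell death). Active: <10.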 A number with no mark means an inactive call. The source made the active and inactive calls.

Experiment in all cases: NCI-60 one-dose screen, 48 h (100 = growth as untreated, 0 = no growth, -100 = all killed)
Common to all, as to conditions: 10 µM

The test system of assay [1] is NCI-H23 lung.
Assay [2] has as its system NCI-H226 lung.
In assay [3] the test system is NCI-H322M lung.
In assay [4] the test system is HOP-62 NSCLC.
Assay [5] has as its system NCI-H460 lung.
Assay [6] has as its system HOP-92 NSCLC.
The subject of assay [7] is NCI-H522 lung.
Assay [8] has as its system A549/ATCC NSCLC.
For assay [9], the system named is 786-0 renal.
Assay [10] has as its system COLO 205 colon.

Take `Brc1ccc(-c2cn3ccnc3c(-c3ccc(Br)cc3)n2)cc1`: the growth in assay [1] is 59.8%; in assay [2], 70.6%; in assay [3], 86.7%; in [4] it was 33.2%; in [5], 16.8%; in assay [6], 55.8%. The growth in assay [7] was -14.9% (active); in [8] it was 31.9%; in assay [9], 57.8%; in [10] it was 7.83% (active).

Take `COc1cc(-c2nc3ccc(C)cc3[nH]2)ccc1OCc1nnc(-c2ccc(CC(C)C)cc2)o1`: the growth is 93.2% in assay [1]; 86.9% in assay [2]; 97.2% in [3]; 90.6% in assay [4]; 90.8% in [5]; 79.4% in [6]. Moreover, the growth in assay [7] is 97.4%; in assay [8], 93.5%; in assay [9], 90%; in [10], 103%.

On to `CCOc1ccc(-n2cc(-c3ccc(N(C)C)cc3)[n+]3c2CCCCC3)cc1`, for which the growth in assay [1] is 0.183% (active); in assay [2], 18.6%; in assay [3], 45.3%; in assay [4], 3.02% (active); in assay [5] it was 5.52% (active); in assay [6], -8.52% (active). The growth in [7] was -0.392% (active); in assay [8] it was 22.4%; in assay [9] it was 20.7%; in [10] it was -68.6% (active).

As to `CCCCCCCCCCCC(=O)NCCCN(C)C`, the growth was 90.4% in [1]; 109% in assay [2]; 97.1% in [3]; 111% in assay [4]; 99.6% in [5]; 45.5% in assay [6]. For the same compound, the growth is 87.4% in [7], 91.4% in [8], 90.9% in assay [9] and 94.4% in assay [10].

As for `C=CCOc1ccc2c(c1)CC=C1[C@@H]2CC[C@]2(C)C(=O)/C(=N/O)C[C@@H]12`, the growth in assay [1] was 95.1%; in assay [2], 96.1%; in [3], 81.2%; in assay [4], 103%; in [5], 60.3%; in assay [6], 101%. The growth in assay [7] was 80.7%; in assay [8] it was 84.3%; in assay [9], 79.2%; in [10], 91.3%.

Consider `N=C(N)c1ccc(-c2ccc(-c3cccs3)s2)nc1`, for which the growth in assay [1] was 71.2%; in assay [2], 67.6%; in [3] it was -13.1% (active); in assay [4], 66.5%; in assay [5], -22% (active); in [6], -9.04% (active). The growth in assay [7] is 72.8%; in [8], 2.67% (active); in assay [9] it was 56.2%; in [10], -94% (active).

In the case of `COc1ccc(Cn2cc3c(c2-c2cc(OC)c(OC)c(OC)c2)CCc2cnoc2-3)cc1[N+](=O)[O-]`, the growth in assay [1] was 26.1%; in [2] it was 47.5%; in [3] it was 26.7%; in assay [4], 56.6%; in assay [5] it was 7.93% (active); in assay [6] it was 64%. Moreover, the growth in assay [7] is 46.2%; in assay [8], 34%; in assay [9], 34.3%; in assay [10], 1.15% (active).

For `N#Cc1c(-c2ccccc2)nc(SCC(=O)N2CCOCC2)[nH]c1=O`, the growth in assay [1] was 104%; in [2], 98%; in assay [3] it was 98.1%; in assay [4], 83.7%; in assay [5], 105%; in [6] it was 88.9%. The growth in assay [7] was 83.6%; in assay [8], 101%; in assay [9] it was 100%; in assay [10], 105%.

Regarding `Cc1ccc2c3c(cccc13)-c1ccccc1C2=O`, the growth in assay [1] is 86.5%; in [2], 91.1%; in assay [3] it was 92.4%; in [4], 93.6%; in assay [5], 96.2%; in assay [6] it was 108%. Further, the growth in assay [7] was 67.1%; in [8], 81.8%; in assay [9], 99.4%; in assay [10], 93.9%.

On to `COc1ccc(-c2nc(-c3nc4ccc(OC)cc4[nH]3)c3ccccn23)cc1`, for which the growth in assay [1] was 90.5%; in assay [2], 75.1%; in assay [3], 65%; in [4], 63%; in assay [5] it was 67.7%; in [6] it was 13.9%. Further, the growth in assay [7] is 62.8%; in [8], 48%; in [9], 84.4%; in assay [10], 95.1%.

For `C=C[C@]1(C)C=C2C(=O)[C@@]3(O)OC(=O)[C@@]4(CCCC(C)(C)[C@H]34)[C@@]2(O)CC1`, the growth in assay [1] is -60.6% (active); in [2], -55.8% (active); in [3] it was -27.4% (active); in assay [4], -1.33% (active); in [5], 0.905% (active); in [6] it was -87.6% (active). The growth was -71.7% (active) in assay [7], -66.6% (active) in assay [8], -98.5% (active) in assay [9] and -98.2% (active) in [10].

Consider `COc1ccc(-c2ccccc2)cc1C(=O)c1ccc(-c2ccccc2)cc1`, for which the growth in [1] is 73.6%; in [2] it was 88.2%; in [3] it was 75.5%; in assay [4], 70.4%; in assay [5] it was 88.9%; in assay [6], 88.4%. In addition, the growth in [7] was 42.7%; in [8], 63.7%; in [9] it was 77.4%; in assay [10], 82.5%.

For the compound `O=S(=O)(NC1c2ccccc2Oc2ccccc21)c1cc(Cl)ccc1Cl`, the growth in assay [1] was 97.6%; in assay [2] it was 83.4%; in assay [3] it was 90%; in assay [4], 89.4%; in [5] it was 105%; in assay [6], 60.2%. In addition, the growth is 29.5% in [7], 97.1% in assay [8], 84.6% in assay [9] and 98.9% in assay [10].

As to `CCOC(=O)Nc1ccc2c(c1)C(=O)N(CCOC)c1ccccc1O2`, the growth in [1] was 52%; in [2] it was 77.1%; in [3], 43%; in [4], 43%; in [5], 23%; in [6] it was 45%. The growth is 18.4% in assay [7], 44.8% in assay [8], 45.3% in [9] and 13% in assay [10].
